# From article PMC8384837, “Expanding the binding specificity for RNA recognition by a PUF domain”
# Positions count from the first letter of the chain named.
# Experiments:
# Experiment in all cases: yeast three-hybrid, YBZ-1, SC-Leu-His + 0.5 mM 3-AT, 4 days
# Conditions in all cases: tags: N-Gal4 AD-HA kept; label: inside an RPR1-promoter hybrid RNA with tandem MS2 sites; ssRNA
# PUM1 PUF domain R4-VYG = PUM1 PUF domain R4-VYG (Homo sapiens, UniProt Q14671 828-1176, N971V;H972Y;Q975G)
# Method in brief: (§1)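 Matching RNA elements and Pumilio-1 PUF domain libraries, randomized at the three base-contacting residues of every repeat, were co-expressed from a centromeric plasmid in strain YBZ-1 (LexA–MS2 coat fusion, HIS3 reporter). The repeat regions were PCR-amplified and Illumina-sequenced from cells grown four days on SC-Leu (input) or SC-Leu-His + 0.5 mM 3-AT (selection). The interaction score is the log change in variant frequency from input to selection. It is computed in log2, with a pseudocount of 1 for absent variants.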
# PUM1 PUF domain R2-EWS = PUM1 PUF domain R2-EWS (Homo sapiens, UniProt Q14671 828-1176, N899E;Y900W;Q903S)
# Method in brief: as §1
# PUM1 PUF domain R5-DWA = PUM1 PUF domain R5-DWA (Homo sapiens, UniProt Q14671 828-1176, C1007D;R1008W;Q1011A)
# Method in brief: as §1
# PUM1 PUF domain R5-GHA = PUM1 PUF domain R5-GHA (Homo sapiens, UniProt Q14671 828-1176, C1007G;R1008H;Q1011A)
# Method in brief: as §1
# PUM1 PUF domain R5-RDK = PUM1 PUF domain R5-RDK (Homo sapiens, UniProt Q14671 828-1176, C1007R;R1008D;Q1011K)
# Method in brief: as §1
# PUM1 PUF domain R5-EFD = PUM1 PUF domain R5-EFD (Homo sapiens, UniProt Q14671 828-1176, C1007E;R1008F;Q1011D)
# Method in brief: as §1
# PUM1 PUF domain R5-CHQ = PUM1 PUF domain R5-CHQ (Homo sapiens, UniProt Q14671 828-1176, R1008H)
# Method in brief: as §1
# PUM1 PUF domain R6-MYG = molecular target: T1, PUM1 PUF domain R6-MYG (Homo sapiens, UniProt Q14671 828-1176, N1043M;Q1047G)
# T1 sequence: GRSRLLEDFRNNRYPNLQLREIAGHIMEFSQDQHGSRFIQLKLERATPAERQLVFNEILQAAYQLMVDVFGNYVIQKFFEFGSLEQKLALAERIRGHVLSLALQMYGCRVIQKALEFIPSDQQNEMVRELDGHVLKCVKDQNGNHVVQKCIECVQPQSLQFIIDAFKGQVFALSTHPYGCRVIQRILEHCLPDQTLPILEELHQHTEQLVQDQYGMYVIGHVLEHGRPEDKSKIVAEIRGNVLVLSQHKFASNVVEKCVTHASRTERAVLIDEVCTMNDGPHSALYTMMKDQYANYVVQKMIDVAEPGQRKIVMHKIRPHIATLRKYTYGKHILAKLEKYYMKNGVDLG
# Method in brief: as §1
# PUM1 PUF domain R8-KFR = PUM1 PUF domain R8-KFR (Homo sapiens, UniProt Q14671 828-1176, N1122K;Y1123F;Q1126R)
# Method in brief: as §1
# PUM1 PUF domain R3-ASY = PUM1 PUF domain R3-ASY (Homo sapiens, UniProt Q14671 828-1176, C935A;R936S;Q939Y)
# Method in brief: as §1
# PUM1 PUF domain R3-LFS = PUM1 PUF domain R3-LFS (Homo sapiens, UniProt Q14671 828-1176, C935L;R936F;Q939S)
# Method in brief: as §1
# PUM1 PUF domain R6-RWS = molecular target: T2, PUM1 PUF domain R6-RWS (Homo sapiens, UniProt Q14671 828-1176, N1043R;Y1044W;Q1047S)
# T2 sequence: T1 sequence with M216R, Y217W, G220S
# Method in brief: as §1
# PUM1 PUF domain R8-KKT = PUM1 PUF domain R8-KKT (Homo sapiens, UniProt Q14671 828-1176, N1122K;Y1123K;Q1126T)
# Method in brief: as §1
# PUM1 PUF domain R1-NWG = PUM1 PUF domain R1-NWG (Homo sapiens, UniProt Q14671 828-1176, S863N;R864W;Q867G)
# Method in brief: as §1
# PUM1 PUF domain R5-RNI = PUM1 PUF domain R5-RNI (Homo sapiens, UniProt Q14671 828-1176, C1007R;R1008N;Q1011I)
# Method in brief: as §1
sequence,measurement,setting,value
GGCUAGAACUAGUGGAUCCCCCGGCGCCCGGCGGCUCGAGCCCGGGUAAGUGUAGAUAGUCUGCAUGCCGCCGGGCGCCAUGCCUGCAGGUCGACUCUAGAAAACAUG,binding signal,PUM1 PUF domain R4-VYG,5.26 log2 enrichment (interaction score)
GGCUAGAACUAGUGGAUCCCCCGGCGCCCGGCGGCUCGAGCCCGGGUAAGUGUAAAGAGUCUGCAUGCCGCCGGGCGCCAUGCCUGCAGGUCGACUCUAGAAAACAUG,binding signal,PUM1 PUF domain R2-EWS,4.8 log2 enrichment (interaction score)
GGCUAGAACUAGUGGAUCCCCCGGCGCCCGGCGGCUCGAGCCCGGGUAAGUGUGAAUAGUCUGCAUGCCGCCGGGCGCCAUGCCUGCAGGUCGACUCUAGAAAACAUG,binding signal,PUM1 PUF domain R5-DWA,4.75 log2 enrichment (interaction score)
same,binding signal,PUM1 PUF domain R5-GHA,3.2 log2 enrichment (interaction score)
same,binding signal,PUM1 PUF domain R5-RDK,4.56 log2 enrichment (interaction score)
GGCUAGAACUAGUGGAUCCCCCGGCGCCCGGCGGCUCGAGCCCGGGUAAGUGUAAAUAGUCUGCAUGCCGCCGGGCGCCAUGCCUGCAGGUCGACUCUAGAAAACAUG,binding signal,PUM1 PUF domain R5-EFD,4.36 log2 enrichment (interaction score)
same,binding signal,PUM1 PUF domain R5-DWA,1.76 log2 enrichment (interaction score)
same,binding signal,PUM1 PUF domain R5-GHA,3.68 log2 enrichment (interaction score)
same,binding signal,PUM1 PUF domain R5-CHQ,2.46 log2 enrichment (interaction score)
same,binding signal,PUM1 PUF domain R6-MYG,4.1 log2 enrichment (interaction score)
same,binding signal,PUM1 PUF domain R8-KFR,6.77 log2 enrichment (interaction score)
same,binding signal,PUM1 PUF domain R3-ASY,2.58 log2 enrichment (interaction score)
same,binding signal,PUM1 PUF domain R3-LFS,3.98 log2 enrichment (interaction score)
same,binding signal,PUM1 PUF domain R6-RWS,6.05 log2 enrichment (interaction score)
GGCUAGAACUAGUGGAUCCCCCGGCGCCCGGCGGCUCGAGCCCGGGUAAGUGUAAGUAGUCUGCAUGCCGCCGGGCGCCAUGCCUGCAGGUCGACUCUAGAAAACAUG,binding signal,PUM1 PUF domain R3-LFS,6.56 log2 enrichment (interaction score)
GGCUAGAACUAGUGGAUCCCCCGGCGCCCGGCGGCUCGAGCCCGGGUAAGCGUAAAUAGUCUGCAUGCCGCCGGGCGCCAUGCCUGCAGGUCGACUCUAGAAAACAUG,binding signal,PUM1 PUF domain R8-KKT,3.48 log2 enrichment (interaction score)
GGCUAGAACUAGUGGAUCCCCCGGCGCCCGGCGGCUCGAGCCCGGGUAAGUGUAAAUUGUCUGCAUGCCGCCGGGCGCCAUGCCUGCAGGUCGACUCUAGAAAACAUG,binding signal,PUM1 PUF domain R1-NWG,5.42 log2 enrichment (interaction score)
GGCUAGAACUAGUGGAUCCCCCGGCGCCCGGCGGCUCGAGCCCGGGUAAGUGUCAAUAGUCUGCAUGCCGCCGGGCGCCAUGCCUGCAGGUCGACUCUAGAAAACAUG,binding signal,PUM1 PUF domain R5-DWA,2.25 log2 enrichment (interaction score)
same,binding signal,PUM1 PUF domain R5-RNI,3.78 log2 enrichment (interaction score)
